{
  "source": "PubChem BioAssay AID720504",
  "about": "(National Center for Advancing Translational Sciences (NCATS), 2013)",
  "note": "Among all 360,000 compounds or so, about 10,000 (2.8%) were called active. Another 4% or so got no clear call; they are omitted. The list comes from a sample in which actives are over-represented; it also holds similar structures and randomly drawn compounds. Values without a mark were called inactive. The call rests on the fitted dose curve; in most records, active means well fitted inhibition curve with a large enough effect; inconclusive means small, poorly fitted or top-dose-only effect; inactive means flat fitted curve, though single readings scatter.",
  "data": [
    {"molecular_target": "Serine/threonine-protein kinase PLK1 (Homo sapiens) (UniProt P53350)", "sequence (P53350 whole entry, looked up, the tested form may be a part)": "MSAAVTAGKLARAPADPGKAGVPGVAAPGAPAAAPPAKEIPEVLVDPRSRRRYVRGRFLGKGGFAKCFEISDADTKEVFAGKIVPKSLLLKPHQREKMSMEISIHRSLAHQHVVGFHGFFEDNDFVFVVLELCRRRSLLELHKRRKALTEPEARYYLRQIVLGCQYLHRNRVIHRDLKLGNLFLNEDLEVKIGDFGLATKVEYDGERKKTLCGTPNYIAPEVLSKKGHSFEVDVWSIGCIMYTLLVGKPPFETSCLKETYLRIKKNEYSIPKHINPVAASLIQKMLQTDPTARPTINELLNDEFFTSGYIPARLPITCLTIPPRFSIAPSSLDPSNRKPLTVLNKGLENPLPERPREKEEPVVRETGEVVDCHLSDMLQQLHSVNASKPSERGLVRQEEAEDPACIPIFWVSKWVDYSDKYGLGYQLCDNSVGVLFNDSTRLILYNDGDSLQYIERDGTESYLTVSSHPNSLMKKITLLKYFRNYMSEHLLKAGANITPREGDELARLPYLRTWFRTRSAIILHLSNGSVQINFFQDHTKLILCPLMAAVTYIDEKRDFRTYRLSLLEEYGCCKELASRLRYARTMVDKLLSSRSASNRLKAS", "experiment": "qHTS for Inhibitors of PLK1-PDB (polo-like kinase 1 - polo-box domain): Primary Screen; further: nearly all actives have a fitted effect of over 65% in size; further: potency means the concentration at half of the fitted maximal effect; on max response, negative = inhibition: series mostly up to about 57 µM; on the % scale 0 is the no-effect control and ±100 the full control effect", "details": "Plk1 PBD binding of FITC phosphopeptide, fluorescence polarization", "excerpt": "The polo-like kinase 1 (Plk1) is a member of a conserved subfamily of serine / threonine protein kinases that plays a pivotal roles in cell proliferation. It has a C-terminal non-catalytic region called the polo-box domain (PBD) that plays a crucial role in the subcellular localization of the Plk1. […] Furthermore, depletion of the overexpressed Plk1 by RNAi efficiently induces apoptotic cell death in cancer and reduces tumor growth in mouse xenograft models. Thus, targeting Plk1 is an appealing strategy for anti-cancer therapy. Therefore, this project aimed to screen the Molecular Libraries Small Molecule Repository (MLSMR) using a novel approach to find inhibitors that target the Plk1 PBD instead of the conventional N-terminal catalytic domain. This project employed a fluorescence polarization (FP) assay using a FITC-conjugated phospho-9-mer (p-9-mer) peptide and purified human Plk1 PBD protein. The identified small molecule inhibitors of Plk1 PBD can then further be developed into useful tools for biomedical and clinical research that complements or replaces current relevant disease therapy. NIH Chemical Genomics Center [NCGC] NIH Molecular Libraries Probe Centers Network [MLPCN] MLPCN Grant: MH100728 Assay Submitter (PI): Kyung Lee, NCI\nFour microliter of 25 nM FITC-p-9-mer + 60 nM Plk1 PBD in buffer solution (final concentrations 25 nM and 60 nM respectively) or 4 uL of 25 nM FITC-p-9-mer (final concentration 25 nM) in buffer will be dispensed into a 1,536 Greiner medium-binding black solid plate. Small molecules at final concentrations of 18 nM to 57 uM and positive control phospho-9-mer (sequence: Ac-PPLHSpTAI-NH2) at final concentrations 26 nM to 57 uM and phospho-13-mer (sequence: Ac-[…]pTAI-NH2) at final concentrations of 1 nM to 2.3 uM will be pin-transferred (23 nL) to the plate via a Kalypsys pin-tool robotics equipped with a 1,536-pin array. The reaction plate will be centrifuged for 1 min at 1000 rpm and incubated at room temperature for 10 min. The FITC fluorescence signals will be read using the PerkinElmer ViewLux plate reader at 480 / 20 nm excitation and 540 / 20 nm S and P polarization emission wavelengths. Reagent bottles will be kept submerged into 4 °C recirculating chiller bath and all liquid lines will be covered with aluminum foil to minimize degradation. Library plates will be screened starting from the lowest to the highest concentrations to minimize compound carryover. Vehicle only plates, with DMSO being pin-transferred instead of compound solutions, will be included regularly throughout the screen to record any systematic shifts in assay signal.", "units": {"max response, negative = inhibition": "%"}, "values": [
      {"molecule": "Cc1ccc(N(C)C(=O)Oc2cccc3ccc(C)nc23)cc1", "max response, negative = inhibition": 0.137},
      {"molecule": "CC(=O)c1ccc(OC(NC(=O)Cc2ccccc2)C(Cl)(Cl)Cl)cc1", "note": "(stereo unspecified)", "Potency": "13.4 µM (active)"},
      {"molecule": "N#CC1=C(N)Oc2c(c(=O)oc3ccccc23)C1c1ccccc1OC(=O)c1cccs1", "note": "(stereo unspecified)", "max response, negative = inhibition": -2.78},
      {"molecule": "Cc1ccc(-n2c(C)cc(/C=C3\\C(=O)NC(=O)N(C)C3=O)c2C)cc1C", "max response, negative = inhibition": -15.6},
      {"molecule": "CC1=C(C(=O)Nc2ccccc2)SCCO1", "max response, negative = inhibition": -5.57},
      {"molecule": "C[C@H]1CN([C@@H](C)CO)C(=O)CCCn2nncc2CO[C@H]1CN(C)C(=O)Oc1ccccc1", "max response, negative = inhibition": -3.55},
      {"molecule": "C=CCN(CC=C)C(=O)Nc1ccc(OCC)cc1", "max response, negative = inhibition": -8.48},
      {"molecule": "Cc1ccnc(-n2c(C)cc(/C=C3\\C(=O)NC(=S)N(C)C3=O)c2C)c1", "Potency": "2.38 µM (active)"},
      {"molecule": "CCOc1ccc(CN(CCCl)CCCl)cc1C(=O)OC", "Potency": "26.7 µM (active)"},
      {"molecule": "CCC(=NCc1ccco1)c1c(O)n(Cc2ccccc2)c(=O)[nH]c1=O", "max response, negative = inhibition": -18.9},
      {"molecule": "O=c1c2ccccc2nc(CBr)n1-c1ccc(Cl)cc1", "max response, negative = inhibition": -5.73},
      {"molecule": "COC(=O)C1=C(c2cc3ccccc3o2)C[C@@H]2CC[C@H]1N2C(=O)NC1CCCCC1", "max response, negative = inhibition": 0.442},
      {"molecule": "c1cc2c(c(NC3=NCCCS3)c1)CCCC2", "max response, negative = inhibition": -11.8},
      {"molecule": "CCOC(=O)c1cccc(C2=C(CNC(=O)c3ccncc3)[C@H]3CC[C@@H](C2)N3Cc2ccccc2)c1", "max response, negative = inhibition": -3.52},
      {"molecule": "COC(=O)N(c1ccc(OC)cc1)P1(=S)OCCC(C)O1", "note": "(stereo unspecified)", "Potency": "2.67 µM (active)"},
      {"molecule": "CC(=CCOc1ccc2ccc(=O)oc2c1)C1=CC(=O)C(C)(C)O1", "max response, negative = inhibition": -1.51},
      {"molecule": "CCOC(=O)C(O)(c1ccc(N)c(OC)c1)C(F)(F)F", "note": "(stereo unspecified)", "max response, negative = inhibition": -1.46},
      {"molecule": "CCOC(=O)C1=C(C)OC(N)=C(C(=O)OC)C12C(=O)Nc1ccc(Br)cc12", "note": "(stereo unspecified)", "max response, negative = inhibition": 0.0447},
      {"molecule": "COc1ccc(-c2nc(CS(=O)CC(=O)N3CCC4(CC3)OCCO4)c(C)o2)cc1", "note": "(stereo unspecified)", "max response, negative = inhibition": -28},
      {"molecule": "O=C(CCCn1c(=O)[nH]c2cc(Cl)ccc2c1=O)N1CCC2(CC1)OCCO2", "max response, negative = inhibition": -6.33},
      {"molecule": "O=C(N/N=C/c1c(O)n(Cc2ccccc2)c(=O)[nH]c1=O)c1ccccc1", "max response, negative = inhibition": -9.07},
      {"molecule": "CCc1nc2ccccc2c(=O)n1-c1cccc(OC)c1", "max response, negative = inhibition": -4.27},
      {"molecule": "CN(C)C(=O)Oc1ccc(OCc2cccc[n+]2C)cc1", "max response, negative = inhibition": -4.14},
      {"molecule": "COCc1cc(OC(=O)N(C)C)nc(-c2ccc(C)c(Cl)c2)n1", "max response, negative = inhibition": -4.36},
      {"molecule": "CN(C)C(=O)Oc1cc(=O)n2c3c(cccc13)CCC2", "max response, negative = inhibition": -13.7},
      {"molecule": "COc1cccc(N2C(=O)NC(=O)/C(=C\\c3ccc([N+](=O)[O-])s3)C2=O)c1", "Potency": "5.32 µM (active)"},
      {"molecule": "O=C(NC(c1ccc(Cl)cc1)P(=O)(Oc1ccccc1)Oc1ccccc1)OCc1ccccc1", "note": "(stereo unspecified)", "max response, negative = inhibition": 0.141},
      {"molecule": "CC(=O)Nc1ccccc1C(=O)OCC(=O)c1cccc2ccccc12", "max response, negative = inhibition": -5.92},
      {"molecule": "CCN(CC)C(=O)Oc1ccc(NC(=O)N2CCOCC2)cc1", "max response, negative = inhibition": -7.81},
      {"molecule": "COc1cc(C(=O)N2Cc3ccc(Br)cc3-n3nncc3C2)cc(OC)c1OC", "max response, negative = inhibition": -10},
      {"molecule": "COc1ccccc1OC(=O)c1ccc(C)c(S(=O)(=O)N2CCOCC2)c1", "max response, negative = inhibition": -17.4},
      {"molecule": "CCOC(=O)CNC(=O)N1Cc2cc(N3CCCCC3)ccc2-n2nncc2C1", "max response, negative = inhibition": -3.84},
      {"molecule": "CC1CCCN1CCC(C(N)=O)(c1ccccc1)c1ccccc1", "note": "(stereo unspecified)", "max response, negative = inhibition": -4.65},
      {"molecule": "COc1cc(C(=S)N2CCOCC2)ccc1O", "Potency": "11.9 µM (active)"},
      {"molecule": "CN(C)CC1Oc2ccccc2OC1(O)c1ccccc1", "note": "(stereo unspecified)", "Potency": "5.32 µM (active)"},
      {"molecule": "O=c1c2ccccc2nc(-c2ccc(Cl)cc2Cl)n1-c1ccncc1", "max response, negative = inhibition": -3.78},
      {"molecule": "Nc1ccc([N+](=O)[O-])cc1", "max response, negative = inhibition": -16},
      {"molecule": "COc1cccc(N2C(=O)NC(=O)/C(=C\\c3cn(C)c4ccccc34)C2=O)c1", "Potency": "9.47 µM (active)"},
      {"molecule": "CCC(=O)OC(Cc1ccccc1)(c1ccccc1)C(C)CN(C)C", "note": "(stereo unspecified)", "max response, negative = inhibition": -11.9},
      {"molecule": "CCC(=O)c1ccc(OCC(=O)N2CCN(CC(=O)Nc3ccc(C)cc3)CC2)cc1", "max response, negative = inhibition": -6.03},
      {"molecule": "C[N+]1(C)CCOC(O)(c2ccc(-c3ccc(C4(O)C[N+](C)(C)CCO4)cc3)cc2)C1", "note": "(stereo unspecified)", "max response, negative = inhibition": -17.9},
      {"molecule": "O=C(COc1ccc2ccccc2c1)N1CCN(Cc2ccncc2)CC1", "max response, negative = inhibition": -21.6},
      {"molecule": "CC(c1ccccc1)(c1ccccc1)c1ccncc1", "max response, negative = inhibition": -1.65},
      {"molecule": "COP(=O)(NS(=O)(=O)c1ccccc1)OC", "max response, negative = inhibition": -7.79},
      {"molecule": "OC1/C(=C/c2ccc(C(F)(F)F)cc2)N2CCC1CC2", "note": "(stereo unspecified)", "max response, negative = inhibition": 3.89},
      {"molecule": "CN(C)C(=O)Oc1ccc(NC(=O)N2CCOCC2)cc1", "max response, negative = inhibition": -3.11}
    ]}
  ]
}
